This assay addresses Hexose transporter 1 (Plasmodium falciparum) (UniProt O97467). In words: ST_JUDE_LEISH: Cytotoxicity at 2uM final concentration against transgenic Leishmania Mexicana promastigotes LmPfHT that are glucose transport deficient and complemented with the Plasmodium falciparum hexose transporter. Activity is measured by DNA content using SYBR green in vitro. The class given is functional.
With `Cc1cccc(-c2nn(-c3ccccc3)c3[nH]c(=O)c(CN4CCSCC4)cc23)c1`, the inhibition (usually the relative decrease from the control value, in per cent) was -2.03%.
In the case of `N#Cc1ccc(NC(=O)c2ccc(Cc3ccc4c(c3)CCN(C3CCC3)CC4)cn2)cc1`, the inhibition came out at 10.6%.
Next, `CC1CN(Cc2ccc(-c3ccc(-c4nc5cc(F)ccc5[nH]4)cc3)cc2)CC(C)O1` (stereo not given): 6.63%.
The figure for `Cn1c(N)c(N=O)c(=O)[nH]c1=O` is 0.51%; for `COc1ccc(CCN2CCC(NCc3cccc(N(C)C)c3)CC2)cc1` it is 2.54%; for `Cc1[nH]c(C)c(-c2ccc(-c3ccccc3Cl)nc2)c(=O)c1Br` it is 1.48%.
Next, `COCCNCc1cccc(-c2ccc3nccc(Nc4cc(O)ccc4C)c3c2)c1`: 4.21%; `O=C(NCCCCN1CC=C(c2ccc3c(c2OCc2ccccc2)CCCC3)CC1)c1ccc(-c2ccc(C(F)(F)F)cc2)cc1`: -1.29%.
Turning to `CN1CCN(CC(=O)Nc2ccc(-c3cccc(-c4nc5cc(C(F)(F)F)ccc5[nH]4)c3)cc2)CC1`, the inhibition came out at 1.68%.
Next, `CCc1cc(C(=O)c2cccc(C)c2)c(NC(=O)CN2CCN(C(=O)c3ccco3)CC2)s1`: 2.67%.
Next, `CC(C)COc1ccc(Cl)cc1Nc1nc(-c2nc3ccccc3[nH]2)cs1`: 1.35%.
Next, `CCOC(=O)C1=C(C)NC2=C(C(=O)CC(C)(C)C2)C1c1ccc(Cl)cc1` (stereo not given): 0.77%; `COc1ccc(C2CC(=O)C3=C(C2)NC(C)=C(C(=O)OC2CCCC2)C3c2ccc(O)cc2)cc1OC` (stereo not given): 0.53%.
`Cc1ccc(-c2nc3cc(C(=O)NC4CCC(N5CCCc6ccc(C#N)cc6C5)CC4)ccc3[nH]2)cc1` (stereo not given): the inhibition was -0.52%.
The figure for `O=C(/C=C/c1ccc(Cl)c(Cl)c1)N1CCC(CN2CCC(c3c[nH]c4cnccc34)CC2)CC1` is 3.14%.

The values are drawn from ChEMBL document CHEMBL3433997, “St. Jude Leishmania screening dataset” (2016).
